# TRPM1 prom inh: inhibitors of MITF-dependent TRPM1 promoter reporter, primary screen, cell-based, SK-MEL-5, single point, luciferase; 0.83% of 330,000 active; SK-MEL-5 TRPM1 promoter luciferase, 24 h; inhibition, % at 12.5 µM;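 active = mean inhibition across replicates of 60% or more, whatever share of single replicates reaches that level; inconclusive = some that reach 60%, reason not given; inactive = mean inhibition across replicates below 60%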
# Wnt act: Wnt/beta-catenin pathway activators, primary screen, cell-based, plate reader, single point | activation, % at 9.35 µM | 1.2% of 300,000 active | Wnt/beta-catenin reporter cell assay, activator; in the data active = activation above about 30%, passing the limit was not always enough; inconclusive = no clear call, values can overlap the other calls;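 also: 0% = neutral control wells and 100% = positive control wells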
# MITF act: activators of MITF-driven TRPM1 promoter reporter, primary screen, cell-based, SK-MEL-5, luciferase, single point; activation, % at 12.5 µM; SK-MEL-5 TRPM1-promoter luciferase, 24 h; % of positive control, neutral wells = 0; 0.75% of 300,000 active; AID 588334, 2011;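 active = mean activation of at least 80% with every replicate also reaching 80%; inconclusive = mean reaches 80% but some replicate falls short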;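 also: 0% = neutral control wells and 100% = parthenolide positive control wells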
# esBAF inh: Bmi1 luciferase reporter increase in mESCs, primary screen, esBAF inhibitor project, mouse ES cells, Bmi1 luciferase knock-in, single point; reporter increase, % at 12.5 µM; 24 h; 100% = twice the neutral-well signal; 2% of 350,000 active; in the data active = activation above about 40%; inconclusive = no clear call, values can overlap the other calls;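 also: 0% = median of the plate's neutral control wells and 100% = double that signal; a rise in the Bmi1 reporter signal indicates esBAF inhibition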
# LMP1 NFkB inh: EBV LMP1-driven NF-kappaB luciferase reporter inhibitors, primary screen, cell-based, luminescence, single point; LMP1-induced NF-kappaB luciferase reporter cells; inhibition, % at 12.5 µM; 0.69% of 350,000 active; AID 504558, 2011; in the data active = inhibition above about 41%; inconclusive = no clear call, values can overlap the other calls;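 also: 0% = neutral control wells and 100% = reference inhibitor control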
# C2C12 statin: suppressors of statin myotoxicity in C2C12 myotubes, primary screen, cell-based, single point, plate reader. C2C12 myotubes + simvastatin, ATP luminescence, 48 h; scaled: DMSO 0, geranylgeraniol control 100. rescue of ATP level, % at 7.49 µM. 0.78% of 330,000 active. AID 602340, 2012;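 active = mean ATP rescue above about 67%, or every replicate alone reaching that limit, limit read from the data, passing the limit was not always enough; inconclusive = no clear call, values can overlap the other calls; inactive = mean under the limit and some replicate under it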;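 also: myotubes were challenged with 10 µM simvastatin during compound exposure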
# Ring1 derepress: Ring1 mRNA increase in mouse ESCs, confirmation, esBAF inhibitor project, cell-based, mouse ESC, RT-qPCR, cherry-pick | shares compounds with esBAF inh | mouse ESC E14, Ring1 mRNA RT-qPCR fold change | fold change at 33 µM | 550 tested, under 10 active | AID 743176, 2013;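 active = Ring1 gene expression raised more than 2-fold over untreated cells in both replicates at either tested dose; inconclusive = only one replicate above 2-fold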;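 also: Ring1 transcript normalised to actin housekeeping signal by TaqMan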
# esBAF Fgf4 qPCR: Fgf4 mRNA decrease in mouse ESCs, confirmation, esBAF inhibitor project, cell-based, mouse ESC, RT-qPCR, cherry-pick; shares compounds with esBAF inh; mouse ESC E14, Fgf4 mRNA qPCR fold change; stronger effect = lower value; Fgf4 expression fold change at 33 µM; 4% of 550 active;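 active = Fgf4 expression under 0.8 fold of control in both repeat measurements at one or both tested doses; inconclusive = under 0.8 fold in just a single repeat measurement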;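 also: Fgf4 transcript normalised to actin in duplex TaqMan qPCR; cells exposed to compound for 24 h before lysis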
# esBAF Bmi1 qPCR: esBAF inhibition via Bmi1 de-repression, confirmation, cell-based, RT-qPCR, mouse ESC, single point, cherry-pick. shares compounds with esBAF inh. mouse ESE14 ES cells, Bmi1 mRNA qPCR fold; stronger effect = higher value. fold change at 33 µM. 550 tested, under 10 active. AID 743180, 2013;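 active = Bmi1 expression fold change above 6 at either tested concentration, seen in replicate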
# A549 cytotox: A549 cell cytotoxicity, cytotoxicity control, plate reader, single point, cherry-pick. shares compounds with esBAF inh. cell viability change % (negative = cytotoxic), % at 25 µM, hits read low. 550 tested, under 10 active. AID 743188, 2013; call rule not given here
# HepG2 tox SP: HepG2 cell cytotoxicity, cytotoxicity control, plate reader, single point, cherry-pick; shares compounds with esBAF inh; stronger effect = lower value; activity change, negative = inhibition, % at 25 µM; 4% of 550 active; AID 743189, 2013; in the data active = activity change below about -50%
# HEK293 tox SP: HEK293 cell cytotoxicity, cytotoxicity control, plate reader, single point, cherry-pick | shares compounds with esBAF inh | activity change, negative = inhibition, % at 25 µM, hits read low | 3% of 550 active; in the data active = activity change below about -38%, passing the limit was not always enough
# Numbers without * were called inactive; ? = inconclusive; · = not tested or not shown. A selection: hits, their analogues and other compounds. The true share with any hit is near 4%.
SMILES,TRPM1 prom inh,Wnt act,MITF act,esBAF inh,LMP1 NFkB inh,C2C12 statin,Ring1 derepress,esBAF Fgf4 qPCR,esBAF Bmi1 qPCR,A549 cytotox,HepG2 tox SP,HEK293 tox SP
Cc1cc(Oc2ccccc2)nc(-c2ccccc2)n1,-14.6,·,12.4,5.5,-10.1,-16.0,·,·,·,·,·,·
COC(=O)c1cc(OC)c(OC)c(OC)c1N,-5.2,-2.5,9.7,-8.8,-11.6,1.5,·,·,·,·,·,·
COc1cccc(C(=O)Nc2ccc(Cl)c(C(F)(F)F)c2)c1,-83.5,26.6,?,68.2*,-13.4,-5.7,0.971,0.977,1.91,-1.6,-39.5,-6.1
CCCC(=O)NC(c1cccs1)c1cc(Cl)c2cccnc2c1O (configuration not stated),45.3,-6.3,-45.2,·,30.8,·,·,·,·,·,·,·
Fc1cccc(-c2ncc(-c3ccccc3)o2)c1,-51.3,41.6*,48.9,73.2*,-31.5,-3.4,1.16,0.989,1.68,-5.9,2.3,-16.9
Nc1ccccc1/C=C/c1ccccc1N,-55.1,20.0,54.5,111.8*,-35.3,-1.9,1.41,0.994,1.77,-4.0,24.4,-7.2
COc1ccc(S(=O)(=O)Nc2ccc3c(c2)CC(=O)N([C@@H](C)CO)C[C@@H](C)[C@@H](CN(C)Cc2ccc(C(F)(F)F)cc2)O3)cc1,·,·,·,-3.7,·,22.8,·,·,·,·,·,·
O=C(O)/C=C/C(=O)N1CCN(S(=O)(=O)c2cc(C(F)(F)F)ccc2Cl)CC1,-2.5,0.1,1.7,·,4.8,·,·,·,·,·,·,·
CCOC(=O)/C=C/[C@H]1CC2(CCO1)SCCCS2,-76.5,25.9,71.3,55.4*,-3.5,-10.5,·,·,·,·,·,·
C[C@@H]1CN([C@H](C)CO)C(=O)c2cc(NC(=O)Nc3ccc(F)cc3)ccc2O[C@@H]1CN(C)C,·,·,·,2.2,·,-4.7,·,·,·,·,·,·
c1ccc(CN2CN=C(Nc3nc4ccccc4s3)NC2)cc1,-1.5,8.7,4.0,8.5,-13.0,-4.6,·,·,·,·,·,·
C=CCNc1nc(Cl)nc(Nc2ccccc2)n1,-50.1,-2.2,50.0,59.5*,-36.3,-9.7,1.19,0.998,1.11,3.5,-8.8,-10.4
O=c1c(-c2nc3ccccc3s2)cccn1Cc1ccc(Cl)cc1,-51.1,22.6,·,67.0*,-32.5,13.1,1.04,0.975,1.4,-10.2,3.4,-16.1
COC(=O)Cn1c(C)nc2c(sc3nc(C)cc(C)c32)c1=O,-89.7,·,90.9*,?,-22.5,-9.6,·,·,·,·,·,·
O=C(Nc1ccc(Nc2ccccc2)cc1)Nc1ccccc1Cl,-99.9,24.5,101.7*,70.2*,-20.2,-40.1,1.39,0.82,1.63,-1.0,2.9,-19.3
O=C(NCCc1ccc(F)cc1)c1ccc2c(=O)n3c(nc2c1)CCC3,-80.6,11.6,79.9,54.1*,-29.1,-13.4,1.2,0.885,1.5,1.5,-28.6,-7.7
COc1ccc(-n2nc(C(=O)NCC(=O)N3CCN(c4ccccc4)CC3)c3ccccc3c2=O)c(OC)c1,-94.8,4.7,97.5*,37.2,-18.1,9.1,1,0.925,1.05,-10.5,-26.2,-12.1
COc1cccc(CN(c2ccccc2C(=O)O)S(=O)(=O)c2ccc(C)cc2)c1,-8.6,-2.5,6.3,·,8.8,·,·,·,·,·,·,·
Cc1ccc(NC(=O)C2CCCN(c3ncccn3)C2)cc1F (configuration not stated),-132.5,·,134.1*,72.6*,-41.4,-4.3,1.34,?,1.61,-0.4,-18.1,-7.2
COc1cccc(NC(=O)CN(C)C(=O)CNC(=O)c2sc3ccccc3c2Cl)c1,-20.3,7.3,28.7,66.5*,-6.8,15.4,0.891,0.891,1.35,-13.6,-29.0,-31.7
CC(C)Cn1c(-c2cccc(S(=O)(=O)N3CCOCC3)c2)n[nH]c1=S,-6.1,-4.5,6.2,19.3,71.2*,-5.6,·,·,·,·,·,·
Cc1ccc(S(=O)(=O)N(C)C[C@@H]2Oc3c(NC(=O)c4cc(C)nn4C)cccc3C(=O)N([C@H](C)CO)C[C@@H]2C)cc1,·,·,·,-4.9,·,4.5,·,·,·,·,·,·
CCN(CC)c1ccc(C(NC(=O)C(C)C)c2ccc3cccnc3c2O)cc1 (configuration not stated),·,-24.3,·,-39.0,71.6*,8.1,·,·,·,·,·,·
COc1ccc(-n2cc(C(=O)c3ccc4ccccc4c3O)cn2)cc1,4.2,0.8,-4.5,2.7,7.6,3.9,·,·,·,·,·,·
CC(=O)n1nc(-c2ccccc2)nc1NCc1ccc(N(C)C)cc1,-68.9,13.1,74.0,58.8*,-15.4,5.4,1.13,0.919,1.21,-7.1,7.4,-16.9
SMILES,TRPM1 prom inh,Wnt act,MITF act,esBAF inh,LMP1 NFkB inh,C2C12 statin,Ring1 derepress,esBAF Fgf4 qPCR,esBAF Bmi1 qPCR,A549 cytotox,HepG2 tox SP,HEK293 tox SP
O=C(NCn1cnccc1=O)c1ccccc1,-4.3,·,8.9,·,6.3,·,·,·,·,·,·,·
CC(=O)c1ccc(N2CCN(C(=O)c3ccc(-c4ccccc4)cc3)CC2)cc1,-11.2,-3.8,8.9,11.5,-1.5,-0.5,·,·,·,·,·,·
Clc1ccc(-c2csc(N3CCSCC3)n2)cc1,-50.0,9.5,45.8,75.9*,1.0,-0.5,0.986,0.867,1.74,-7.3,-11.4,-10.6
O=C(NC1CCCCC1)c1n[nH]c2c1CC(c1ccccc1)CC2 (configuration not stated),-62.4,25.6,61.0,69.6*,-6.0,3.7,1.25,0.905,1.52,-5.4,-5.8,2.6
O=C(Nc1cnc2ccccc2c1)N1CCOCC1,-24.1,·,27.2,·,-7.8,·,·,·,·,·,·,·
CCOc1ccccc1OCCCCCc1c(C)n[nH]c1C,7.7,·,·,-34.4,-6.7,6.1,·,·,·,·,·,·
CSc1cccc(NC(=O)N2CCc3ccc(NC(=O)c4ccccn4)cc3C2)c1,-72.2,21.1,71.9,60.0*,-9.7,6.1,0.926,1.01,1.25,-24.5,-17.8,-16.9
COc1ccc(CNC(=O)C2CC(c3ccc(OC)cc3)=NO2)cc1 (configuration not stated),7.9,·,-5.9,-3.6,-16.7,2.1,·,·,·,·,·,·
Fc1ccc(CSc2ccc(-c3cccs3)nn2)cc1,-34.2,15.8,32.1,69.2*,-19.4,-8.9,1.16,?,1.45,-5.9,-7.2,-6.6
CC(=O)Nc1ccc(S(=O)(=O)N2CCN(S(=O)(=O)N3CCCCCC3)CC2)cc1,10.0,·,-11.2,-10.7,5.1,9.4,·,·,·,·,·,·

# Screening data as filed in PubChem BioAssay.
